Results taken from PubChem BioAssay (NCI).
The panel holds about 83,000 compounds, 20% with a hit somewhere; the sample as a whole holds those more often.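 96-well plates, one dose, 48 hours. Percent growth reported; active if below 10.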 Unmarked numbers belong to inactive results. Calls of active or inactive are those of the source.

Legend:
Assay in all cases: NCI-60 one-dose screen, 48 h (100 = growth as untreated, 0 = no growth, -100 = all killed)
Settings in all cases: 10 µM unless noted
NCI-H23 lung = system: NCI-H23 lung
NCI-H322M lung = system: NCI-H322M lung
HOP-62 NSCLC = system: HOP-62 NSCLC
NCI-H460 lung = system: NCI-H460 lung
HOP-92 NSCLC = system: HOP-92 NSCLC
A549/ATCC NSCLC = system: A549/ATCC NSCLC
786-0 renal = system: 786-0 renal
COLO 205 colon = system: COLO 205 colon
DU-145 prostate = system: DU-145 prostate
K-562 leukemia = system: K-562 leukemia
MALME-3M melanoma = system: MALME-3M melanoma
MDA-MB-231 breast = system: MDA-MB-231 breast
RXF 393 renal = system: RXF 393 renal
SF-268 CNS = system: SF-268 CNS
SF-295 CNS = system: SF-295 CNS
SF-539 CNS = system: SF-539 CNS
UACC-257 melanoma = system: UACC-257 melanoma
M14 melanoma = system: M14 melanoma
HCT-15 colon = system: HCT-15 colon
NCI-H522 lung = system: NCI-H522 lung

Compound | growth (NCI-H23 lung) | growth (NCI-H322M lung) | growth (HOP-62 NSCLC) | growth (NCI-H460 lung) | growth (HOP-92 NSCLC) | growth (A549/ATCC NSCLC) | growth (786-0 renal) | growth (COLO 205 colon) | growth (DU-145 prostate) | growth (K-562 leukemia) | growth (MALME-3M melanoma) | growth (MDA-MB-231 breast) | growth (RXF 393 renal) | growth (SF-268 CNS) | growth (SF-295 CNS) | growth (SF-539 CNS) | growth (UACC-257 melanoma) | growth (M14 melanoma) | growth (HCT-15 colon) | growth (NCI-H522 lung)
COc1ccc(-c2nc(N3CCN(C(=O)C4CCCCC4)CC3)c3c4c(sc3n2)CCCC4)cc1 | 44% | 43.1% | -84.5% (active) | -32.8% (active) | 44.8% | -36.3% (active) | -78.4% (active) | -38.5% (active) | -21.9% (active) | 0.112% (active) | -56.2% (active) | 36.9% | -59.3% (active) | 20.3% | -82% (active) | -1.73% (active) | 63.5% | 29.9% | 49.2% | –
COC(=O)c1c2c(c(C)[n+]([O-])c1C)C(=O)C=C(NCc1ccc(F)c(F)c1)C2=O | -76% (active) | -15.7% (active) | -11.8% (active) | -26.3% (active) | -37.9% (active) | -24.4% (active) | -3.8% (active) | – | -99.6% (active) | 1.15% (active) | -100% (active) | -31.2% (active) | -51% (active) | -12.2% (active) | -99% (active) | -95.7% (active) | -83% (active) | -88.2% (active) | -83.3% (active) | –
COc1ccccc1CNC(=O)C1c2ccccc2C(=O)N(CC(C)C)C1c1cccs1 (stereo not given) | 76.6% | 69.8% | 62.6% | 55.6% | 76% | 60.7% | 75.1% | 46.1% | 71.2% | 16.4% | 46.4% | 19.6% | -2.16% (active) | 65.7% | -33.5% (active) | 63.4% | 96.2% | 61.6% | 30.8% | –
CCn1c(-c2nonc2Nc2ccc(OC)cc2)nc2ccccc21 | 107% | 105% | 115% | 109% | 134% | – | 95.1% | 124% | 113% | 118% | 120% | – | 120% | 110% | 132% | 107% | 104% | 104% | 97.7% | 89%
Cc1cccc2c(=O)c3c(sc12)c(NCCN)nc1ccccc13 | -13.2% (active) | -38.3% (active) | -64.6% (active) | -75.3% (active) | 27.7% | – | -37.4% (active) | – | -87.9% (active) | -45.2% (active) | -74.2% (active) | -75.6% (active) | 34.1% | 6.22% (active) | -75.3% (active) | -85.7% (active) | -17.6% (active) | -75.7% (active) | -79.9% (active) | -56.3% (active)
Nc1ccc(-c2nc3cc(Oc4ccc(Oc5ccc6[nH]c(-c7ccc(N)cc7)nc6c5)cc4)ccc3[nH]2)cc1 | 78.6% | 118% | 107% | 95.2% | 104% | 96.8% | 92% | 75% | – | 94.9% | 81.4% | 103% | 107% | 113% | 63.4% | 102% | 95.8% | 94% | 100% | –
Cc1ccc(NCCNCC(O)CO)c2c(=O)c3ccccc3sc12 (stereo not given) | 29.6% | 25.1% | 20.3% | -66.3% (active) | -2.88% (active) | -2.08% (active) | 27.1% | -87.2% (active) | 11.9% | -13.4% (active) | -12.4% (active) | -15.9% (active) | 13.8% | 29.3% | 25.4% | 47.3% | 6.52% (active) | -71% (active) | -37.2% (active) | –
CCCC(c1nnnn1C1CCCCC1)N1CCN(C(=O)c2ccco2)CC1 (stereo not given) | 71% | 97.5% | 79.2% | 40.6% | 47.6% | 55.2% | 74.9% | 73.4% | 69.7% | 9.87% (active) | 53.2% | 63.9% | 65.1% | 60.8% | – | 65.7% | 82.5% | 30.5% | 45.5% | –
Cc1ccc(C2CC(c3ccc(Nc4nc(NCCO)nc(Nc5ccc(Cl)cc5)n4)cc3)=NN2c2cc(Cl)cc(Cl)c2)cc1 (stereo not given) | 92.5% | 85% | 82.8% | 98.9% | 101% | – | 102% | – | 112% | 99.9% | 102% | 91.3% | 88.6% | 79.7% | 100% | 92.4% | 101% | 121% | 99.3% | 104%
COc1ccc(N(C)c2nc(N)nc3sc4c(c23)CCCC4)cc1 | 19.3% | 52.6% | 28.3% | 3.58% (active) | 36.5% | 15.4% | 26.4% | -60.3% (active) | 0.729% (active) | 7.85% (active) | 50.1% | 25.5% | 46.6% | 30% | 14.5% | -6.54% (active) | 39% | 1.13% (active) | 4.87% (active) | –
O=C1/C=C/[C@@H](O)[C@@H]2C[C@@H](O)C[C@H]2/C=C/CCCCO1 | 13% | 33.2% | 23.8% | 7.12% (active) | -3.95% (active) | 23.1% | 3.17% (active) | -49.7% (active) | 19.3% | 13.7% | 13.8% | -21.2% (active) | – | 11.7% | 21.9% | 17.8% | 9.88% (active) | 30.2% | 19.8% | –
Cn1nc(C(F)(F)F)c(-c2ccc(Cl)c(C(F)(F)F)c2)c1-c1ccc(OCc2ccc(Cl)cc2)cc1O | -6.46% (active) | 18.1% | 50.5% | 6.25% (active) | -22.4% (active) | 12.8% | 28.4% | 24.5% | 19% | – | 12.2% | 8.7% (active) | – | 26% | 12.8% | 34.4% | 2.35% (active) | 35.4% | 8.53% (active) | –
O=CCCCC(O)C=O (stereo not given) | 96.3% | 109% | 95% | 101% | 107% | 105% | 97.5% | 100% | 106% | 103% | 104% | 115% | 102% | 106% | – | 105% | 106% | 105% | 108% | –
COC(=O)c1c2c(c(C)[n+]([O-])c1C)C(=O)C=C(NCc1ccccc1)C2=O | -50% (active) | -5.71% (active) | 2.96% (active) | -13.1% (active) | -27.2% (active) | – | 4.63% (active) | – | -92.7% (active) | 1.96% (active) | -96.9% (active) | -26% (active) | -25.3% (active) | -4.22% (active) | -84% (active) | -90.2% (active) | -89.6% (active) | -80.1% (active) | -68.5% (active) | -26.1% (active)
CCOC(=O)c1c2c(n3cccc(Cl)c13)C(=O)c1ncccc1C2=O | 34.2% | 26.5% | 41.9% | 10% | 87.6% | – | 73.9% | 73.5% | 45.8% | 62.3% | 42.7% | 24.9% | – | 41.1% | 63.9% | 77.2% | 60.8% | 22.6% | 25.6% | 81.3%
CN1C(=O)N(C)C2C1NN=c1s/c(=C\c3c[nH]c4ccccc34)c(=O)n12 (stereo not given) | 38.7% | 50.4% | – | 1.56% (active) | 114% | 24.3% | 23.4% | -53.4% (active) | 5.09% (active) | 8.94% (active) | 60.6% | 34.7% | 44.5% | 39.1% | 12.8% | 2.32% (active) | 79.5% | 12.3% | 11.8% | 11.5%
CCCCN1CCN(c2ccc3nc(-c4ccc5nc(-c6ccc(OCC)cc6)[nH]c5c4)[nH]c3c2)CC1 | 64.1% | 82.4% | 46.2% | 75.9% | 95.9% | 86.5% | 75.3% | – | 68.7% | -29.1% (active) | 36% | 111% | 36.9% | 77.1% | 48.7% | 67.9% | 68.2% | 32.7% | 16.6% | –
